In ChEMBL document CHEMBL1157539, “Thousands of chemical starting points for antimalarial lead identification” (Nature, 2010):

The compounds below were run on Plasmodium falciparum (assay: GSK_TCMDC: Inhibition of Plasmodium falciparum 3D7 in whole red blood cells, using parasite LDH activity as an index of growth. Test compounds present at 2uM).
Assay type: functional

Compound	Inhibition [%]
CN1CC[C@@H](Oc2cc(C(=O)NCc3ccc(Cl)c(Cl)c3)ccc2C(F)(F)F)C1.Cl	88
CC(C)(C)Oc1ccc(C[C@@H]2NC3(C(=O)N(Cc4ccc(Cl)c(Cl)c4)c4ccccc43)C3C(=O)N(c4ccc(Br)cc4)C(=O)C32)cc1 (stereo not given in full)	86
CC(C)Cc1nc(N2CCOCC2)c2nnn(Cc3ccccc3)c2n1	98
CN(C(=O)Cc1ccc(Cl)c(Cl)c1)C1CCN(CCCCCNC(=O)/C=C/c2ccc(Cl)c(Cl)c2)CC1	84
Br.C=CCc1cccc(C)c1OCCCON1C(=N)N=C(N)NC1(C)C	94
CCNC(=O)Nc1ccc(-c2cccc(-c3nc4cccc(C)c4[nH]3)c2)cc1	91
COc1ccc(CCNCC(O)COc2nccc3c(S(=O)(=O)N4CCCNCC4)cccc23)cc1OC.Cl (stereo not given)	96
Nc1nc(N)c2cc(C(F)(F)F)ccc2n1	80
O=C(Nc1ccc(Cn2ncc(N3CCCNCC3)c(Cl)c2=O)cc1)Nc1cc(C(F)(F)F)cc(C(F)(F)F)c1.O=C(O)C(F)(F)F	100
CC(=O)Nc1ccc2[nH]cc(C3CCN(CC4CCC(NC(=O)/C=C/c5ccccc5Cl)CC4)CC3)c2n1 (stereo not given)	100
CCCCOC(=O)NCCCC[C@H](NC(=O)OC(C)(C)C)C(=O)N[C@H](C(=O)OC(c1ccccc1)c1ccccc1)[C@H]1O[C@@H](n2ccc(=O)[nH]c2=O)[C@@H]2OC(C)(C)O[C@@H]21	87
O=C(Nc1cccc(CN2CCCN(Cc3ccsc3)CC2)c1)c1ccc(-c2ccccc2)cc1.O=C(O)C(F)(F)F	90
Cl.O=C(Oc1ccc(C2CNCCc3c2cc(OC(=O)c2ccc(O)cc2)c(OC(=O)c2ccc(O)cc2)c3Cl)cc1)c1ccc(O)cc1 (stereo not given)	90
O=C(Cn1c(CCc2cccc(F)c2F)nc(=O)c2ccccc21)N(CCCN1CCCC1)Cc1ccc(-c2ccc(C(F)(F)F)cc2)cc1.O=C(O)C(O)C(O)C(=O)O	100
COc1ccc2ncc(F)c([C@@H](O)CN3CCC(NCc4cc5c(cn4)OCS5)CC3)c2c1.Cl	100
O=C(NCCCN1CCC(N2CCCCC2)CC1)c1ccc(N2CCOc3ccccc32)s1	100
Cc1ccc(Cn2nc(N3CCNCC3)ccc2=O)cc1NC(=O)Nc1ccc(-c2ccccc2)cc1.O=C(O)C(F)(F)F	94
CCN(CC)CCN(Cc1ccc(-c2ccc(Cl)s2)cc1)C(=O)Cn1c(CCc2cccc(F)c2F)nc(=O)c2ccccc21.O=C(O)C(O)C(O)C(=O)O	96
COC(=O)C1(NC(=O)c2ccc(-n3nc(C)c(-c4ccccc4)c3N)cc2)CCCC1	96
Cc1ccccc1CNc1noc(-c2sccc2Br)n1	99

Compound	Inhibition [%]
N=C(N)c1ccc(NC(=O)c2cc(Sc3ccc(O)c(C(=O)Nc4ccc(C(=N)N)cc4)c3)ccc2O)cc1	93
O=C(NCCCc1ccccc1)c1csc(C2CCCN(C(=O)c3ccc(O)c(-c4cccc5ccccc45)c3)C2)n1 (stereo not given)	97
Cc1ccc(C2CC(c3cccs3)=NN2C(=O)c2ccc(Br)o2)cc1 (stereo not given)	99
CCCNC(=O)c1cncc(-c2ccc(CNC3Cc4ccccc4C3)cc2)c1.O=C(O)C(F)(F)F	97
COc1ccc(CCNC(=O)c2ccccc2O)cc1-c1ccc(C(C)(C)C)cc1	95
O=C(/C=C/c1ccccc1Cl)Nc1ccc(Br)c(OCCN2CCC(O)(c3ccccc3)CC2)c1.O=C(O)C(=O)O	100
COc1cc2[nH]c(-c3ccc(O)cc3)c(C)c(=O)c2c(OC)c1OC	100
COCCNCc1cccc(C#Cc2cc3ncnc(Nc4ccc(OCc5cccc(F)c5)c(Cl)c4)c3s2)n1	99
NCc1ccc(-c2cccc(CNC3CCN(Cc4ccccc4)CC3)c2)cc1.O=C(O)C(F)(F)F	100
COc1ccc2nccc([C@@H](O)CN3CCC(NCc4cnc5c(c4)NC(=O)CS5)C(F)C3)c2c1.Cl (stereo not given in full)	90
CC(Cl)=CCc1c(C)nc2c(ccc3ccccc32)c1O	96
NC(CC1CC(=O)N1CC(=O)O)C(=O)O (stereo not given)	95
CCN(CC)CCCC(C)Nc1ccnc2[nH]c3ccccc3c12 (stereo not given)	82
Cc1ccc(C2CC(=O)CC(c3ccccn3)C2[N+](=O)[O-])cc1 (stereo not given)	97
Cc1[nH]c(C)c(-c2ccc(OCCCc3ccccn3)cc2)c(=O)c1Br.Cl	98
COC(=O)c1ccc2nc(-c3ccc(C(=O)NC4CCN(Cc5ccccc5)CC4)s3)[nH]c2c1	99
COc1ccc(CNc2nc(NCc3ccc(C(F)(F)F)cc3)c3cc(OC)c(OC)cc3n2)cc1OC	100
O=C(NC1CCCCN(Cc2ccccc2O)C1)c1cccc(C(F)(F)F)c1.O=C(O)C(F)(F)F (stereo not given)	93
CCN(CC)/C(=N/C(=N)NCc1ccc(Cl)cc1Cl)NCCCCCCN/C(=N\C(=N)NCc1ccc(Cl)cc1Cl)N(CC)CC	100
CCCn1c(O)nnc1SCC(=O)Nc1cc(Cl)ccc1Cl	88
